This is a sample that favours compounds with a hit; in the whole collection about 1.8% have one here.
EWS-Fli inh: blocks EWS/Fli oncoprotein-driven transcription. A673 NR0B1-luciferase reporter, viability-normalised. inhibition, % at 12.6 µM. actives 0.67% (n = 350,000). AID 651661;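 active means mean inhibition of at least 50% after viability correction, with every replicate also passing that limit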;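 further: firefly luciferase signal divided by Alamar Blue viability fluorescence both relative to DMSO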
F508del corr: correctors of CFTR F508del function in bronchial epithelial cells; activity (quench increase), % at 7.58 µM; AID 720511; actives 0.36% (n = 350,000); CFBE cells, YFP halide quenching; stimulated with forskolin plus potentiator P3; % fluorescence drop versus neutral controls;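 active means mean added fluorescence quench of at least 8% versus neutral control, with both replicates also reaching 8%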;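 further: cells transiently co-express mutant CFTR-F508del with the halide-sensitive YFP; corrector assay measuring rescue of mutant channel to the surface after 24 h compound exposure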
PAX8 inh HTS: PAX8 transcriptional activity inhibition; RMG-I TPO-luciferase reporter, SteadyGlo, 24 h; inhibition, % at 12.6 µM; actives 1.2% (n = 360,000); AID 652154;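 active means mean replicate inhibition at least 60% with every replicate also reaching 60%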;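 further: luciferase light reporting Pax8 driven TPO promoter activity; plate controls were median of neutral control wells for no effect and mitoxantrone controls for full effect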
LGR2 antag: inhibitors of bursicon-induced Drosophila LGR2 receptor cAMP signaling; HEK293 LGR2, CRE-luciferase, bursicon-stimulated, 4 h; inhibition, % at 9.99 µM; actives 0.35% (n = 380,000); AID 720647;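 active means drop in luminescence signal, shown as inhibition above about 50% in the replicate tests, limit read from the data, passing the limit was not always enough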;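 further: agonist challenge used bursicon conditioned medium at about half maximal strength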
An asterisk follows results filed as active; ? = inconclusive; . = no result given.

SMILES | EWS-Fli inh | F508del corr | PAX8 inh HTS | LGR2 antag
O=C1NC(c2ccccc2)C(C(=O)c2cccs2)=C1O (configuration not stated) | . | . | -21.1 | .
CC(C)Nc1ncnc2c1ncn2[C@H]1CN(Cc2ccco2)C[C@@H](CO)O1 | -1.6 | 2.5 | -15.2 | 10.5
Cc1cc(C2=NNC(=NC3CC3)SC2)c(C)n1-c1ccccc1F | 93.7* | 0.9 | 102.1* | 94.7*
N/C(=N\OC(=O)/C=C/c1ccccc1Cl)c1ccccn1 | 42.0 | 2.0 | 19.1 | 73.0*
O=[N+]([O-])c1ccc(-c2cnc3ccccc3n2)cc1 | -78.7 | . | -116.9 | .
CC(=O)c1cccc(-c2csc3ncnc(Sc4nnnn4C)c23)c1 | -2.2 | -10.5 | 113.7* | ?
CCCCCCCCc1nc(=S)[nH][nH]1 | . | . | 13.7 | .
CCCCOc1cccc(C(=O)Nc2ccc(NC(=O)c3cccs3)cc2)c1 | 52.7* | -1.4 | 5.7 | 2.2
C[C@@H]1CCCCO[C@@H](CN(C)Cc2ccc(Cl)c(Cl)c2)[C@@H](C)CN([C@@H](C)CO)C(=O)c2cc(NC(=O)Nc3ccc(F)cc3)ccc2O1 | 9.2 | -0.2 | 57.4 | 1.6
CC(=NNC(=S)N(Cc1ccccn1)Cc1ccccn1)c1cnccn1 | 6.5 | 8.2* | 20.9 | -10.1
C[C@H](CO)N1C[C@H](C)[C@@H](CN(C)S(=O)(=O)c2cccs2)OCCCC[C@H](C)Oc2ccc(NS(=O)(=O)c3ccc(Cl)cc3)cc2C1=O | 4.6 | -3.1 | 99.6* | 7.9
N#Cc1ncn(C2OC(CO)C(O)C2O)c1N (configuration not stated) | -3.1 | 10.0* | -13.7 | 11.5
CC(C(=O)c1ccc(-c2ccccc2)cc1)[n+]1ccccc1 (configuration not stated) | . | . | 49.5 | .
COc1ccc(-c2cc3nc(C)n(N)c(=O)c3s2)cc1 | 89.5* | -2.5 | 86.1* | 100.9*
C[C@H](CO)N1C[C@H](C)[C@@H](CN(C)CC2CC2)Oc2ccc(NS(=O)(=O)c3ccccc3)cc2CC1=O | -7.7 | 0.4 | -7.7 | -4.9
O=C(CCl)N=c1sccn1Cc1cccc2ccccc12 | 34.4 | -2.1 | 111.3* | 1.7
C[C@@H]1CCCCO[C@@H](CN(C)C(=O)Nc2ccc(C(F)(F)F)cc2)[C@H](C)CN([C@H](C)CO)C(=O)c2cc(NS(=O)(=O)c3cccs3)ccc2O1 | 27.3 | 0.8 | 85.5* | 6.0
CC(OC(=O)c1ccc(S(C)(=O)=O)c([N+](=O)[O-])c1)C(=O)NC1C2CC3CC(C2)CC1C3 (configuration not stated) | 49.6 | -1.3 | 105.7* | 8.2
COc1ccc(C2=NOC(COc3ccc4c(C)cc(=O)oc4c3)C2)c(OC)c1 (configuration not stated) | 56.1* | 4.9 | -19.8 | .
CC1CN(S(=O)(=O)c2ccc(C(=O)O)cc2)CC(C)O1 (configuration not stated) | 2.0 | -2.4 | 33.9 | -4.9
C[C@@H]1CN([C@@H](C)CO)C(=O)c2c(c3ccccc3n2C)-c2ccccc2CO[C@@H]1CN(C)Cc1ccc(-c2ccccc2)cc1 | 6.7 | -3.0 | 63.4* | 6.2
Cc1ccc(Cl)c(OC(=O)c2ccc(N3CCOCC3)c([N+](=O)[O-])c2)c1 | . | . | 0.0 | 6.6
CCC1(O)CC2CN(CCc3c([nH]c4ccccc34)C(C(=O)OC)(c3cc4c(cc3OC)N(C=O)C3C(O)(C(=O)OC)C(OC(C)=O)C5(CC)C=CCN6CCC43C65)C2)C1 (configuration not stated) | 44.3 | -0.3 | 83.1* | -29.5
O=C(Nc1nccs1)C1CC(=O)N(Cc2ccco2)C1 (configuration not stated) | 9.9 | -2.4 | 13.3 | 8.6
CC1CCCC(NC(=O)CSc2n[nH]c(=O)n2Cc2ccccc2)C1C (configuration not stated) | 6.4 | 0.1 | 4.9 | -7.2
SMILES | EWS-Fli inh | F508del corr | PAX8 inh HTS | LGR2 antag
COc1ccc(C(C)NC(=O)c2ccc(Br)cc2)cc1OC (configuration not stated) | 6.1 | 0.1 | 137.9* | .
O=S(=O)(NCc1ccc(Cl)c(Cl)c1)c1cc(Cl)ccc1N1CC[C@@H](O)C1 | -4.8 | -5.4 | 17.7 | -8.9
CC(C)C[C@H](NC(=O)c1[nH]cnc1C(=O)N[C@H](C)c1ccccc1)C(=O)OC(C)(C)C | 6.2 | 1.9 | 28.7 | 2.3
C[C@@H]1CCCCO[C@@H](CN(C)C(=O)Cc2ccccc2)[C@H](C)CN([C@@H](C)CO)C(=O)c2cc(NS(=O)(=O)c3cccs3)ccc2O1 | -11.5 | -1.2 | -19.5 | 6.7
C[C@@H]1CCCCO[C@H](CN(C)C(=O)Nc2ccc(C(F)(F)F)cc2)[C@H](C)CN([C@@H](C)CO)C(=O)c2cc(NC(=O)NC3CCCCC3)ccc2O1 | 0.5 | 0.0 | -16.8 | 18.1
COc1ccc(S(=O)(=O)N[C@@H]2CC[C@H](CCNC(=O)CN3CCOCC3)O[C@H]2CO)cc1 | 7.9 | -2.6 | -9.6 | -11.8
CN(C[C@@H]1N[C@H](CO)[C@H]1c1ccc(C2=CCCC2)cc1)C(=O)c1ccncc1 | 13.1 | -4.0 | -31.5 | -16.7
